From ChEMBL document CHEMBL3988442, “University of Dundee, Small-Polar-MMV Screening Library” (2021) come the findings set out here.

For some of these results: Results with a measured potency or affinity are listed apart.

Common to all, as to set-up: scale not given: direction of the effect not stated beside the values
Assay [1] deals with Protein translocase subunit SecA (Escherichia coli (strain K12)) (UniProt P10408). Put plainly: Assay to Identify E. coli SecA ATPase Inhibitors. It is filed as functional. To be noted: 30 µM.
For assay [2], the target named is T1, Ubiquitin-activating enzyme e1, putative (Leishmania donovani (strain BPK282A1)) (UniProt E9BSI1).
T1 sequence (whole entry): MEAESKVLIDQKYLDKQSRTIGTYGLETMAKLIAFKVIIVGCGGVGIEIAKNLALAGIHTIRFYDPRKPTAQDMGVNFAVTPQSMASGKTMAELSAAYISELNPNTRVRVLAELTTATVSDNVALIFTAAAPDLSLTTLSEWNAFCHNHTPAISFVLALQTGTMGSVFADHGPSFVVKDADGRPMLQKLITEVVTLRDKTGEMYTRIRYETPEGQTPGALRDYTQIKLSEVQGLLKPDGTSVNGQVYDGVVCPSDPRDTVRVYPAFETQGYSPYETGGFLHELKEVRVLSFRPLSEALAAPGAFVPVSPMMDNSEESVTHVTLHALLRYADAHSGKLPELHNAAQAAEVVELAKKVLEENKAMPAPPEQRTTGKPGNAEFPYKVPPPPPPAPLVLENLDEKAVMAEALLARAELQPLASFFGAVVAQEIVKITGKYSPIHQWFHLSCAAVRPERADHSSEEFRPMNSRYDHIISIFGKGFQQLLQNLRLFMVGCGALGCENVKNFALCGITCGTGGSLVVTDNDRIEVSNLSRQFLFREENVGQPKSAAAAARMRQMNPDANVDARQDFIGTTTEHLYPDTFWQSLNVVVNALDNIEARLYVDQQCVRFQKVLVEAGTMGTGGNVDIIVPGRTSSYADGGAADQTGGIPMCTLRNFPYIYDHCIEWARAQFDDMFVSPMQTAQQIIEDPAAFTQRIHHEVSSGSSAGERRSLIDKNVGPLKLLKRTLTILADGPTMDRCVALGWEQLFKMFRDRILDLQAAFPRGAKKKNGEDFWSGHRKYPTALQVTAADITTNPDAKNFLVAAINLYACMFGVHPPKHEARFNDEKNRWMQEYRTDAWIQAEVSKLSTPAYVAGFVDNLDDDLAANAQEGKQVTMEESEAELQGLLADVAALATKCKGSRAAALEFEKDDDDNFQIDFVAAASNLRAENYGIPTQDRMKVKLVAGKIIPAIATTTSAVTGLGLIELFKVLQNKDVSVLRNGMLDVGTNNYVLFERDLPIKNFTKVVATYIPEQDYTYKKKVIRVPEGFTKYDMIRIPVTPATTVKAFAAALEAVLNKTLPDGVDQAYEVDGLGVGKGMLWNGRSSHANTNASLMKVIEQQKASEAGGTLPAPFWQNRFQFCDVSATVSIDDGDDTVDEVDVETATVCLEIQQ
Nature of the assay: Leishmania donovani Ubiquitin Activating Enzyme (LdE1). To be noted: 30 µM. It counts as functional.

Assay [3] concerns the target AMP-activated protein kinase, AMPK (Homo sapiens) (UniProt P54646+O43741+P54619+Q9UGJ0+Q9Y478+Q13131+Q9UGI9). Nature of the assay: AMP-dependent Kinase enzyme assay. An in vitro enzyme assay that detects ADP turnover that is directly proportional to AMPK activity. This uses naive AMPK that is activated during the assay with MK-8722. It is filed as functional. To be noted: 30 µM.

Assay [4] addresses Sialic acid-binding Ig-like lectin 9 (Homo sapiens) (UniProt Q9Y336). Nature of the assay: Hs-Siglec9 ALPHAscreen SOP 20170721. The note with it: 10 µM. A general note: Bead proximity is the source of the signal in Alpha formats.
In another assay the test system is Trypanosoma cruzi. Nature of the assay: Trypanosoma cruzi phosphomannomutase and mannose-1-phosphate guanylyltransferase assay. To be noted: 10 µM. It is filed as functional.
The target of assay [5] is T2, Arginase-2, mitochondrial (Homo sapiens) (UniProt P78540).
T2 sequence (whole entry): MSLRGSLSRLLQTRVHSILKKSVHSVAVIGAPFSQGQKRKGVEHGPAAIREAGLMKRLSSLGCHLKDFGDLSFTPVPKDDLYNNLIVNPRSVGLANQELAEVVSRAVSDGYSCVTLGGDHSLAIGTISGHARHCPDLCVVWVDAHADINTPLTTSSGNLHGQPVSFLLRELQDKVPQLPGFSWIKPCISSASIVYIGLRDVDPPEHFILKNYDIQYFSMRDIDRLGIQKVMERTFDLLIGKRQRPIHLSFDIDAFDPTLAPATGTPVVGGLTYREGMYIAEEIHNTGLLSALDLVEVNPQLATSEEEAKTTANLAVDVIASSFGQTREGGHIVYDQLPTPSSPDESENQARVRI
Put plainly: in vitro enzyme assay to detect the production of urea directly proportional to the activity of Arginase II. Note: in the data most compounds retested in dose-response had high values. It counts as functional. The note with it: 33.3 µM.

Assay [6] concerns the target T3, Proteasome subunit beta (Trypanosoma cruzi) (UniProt O96673).
T3 sequence (whole entry): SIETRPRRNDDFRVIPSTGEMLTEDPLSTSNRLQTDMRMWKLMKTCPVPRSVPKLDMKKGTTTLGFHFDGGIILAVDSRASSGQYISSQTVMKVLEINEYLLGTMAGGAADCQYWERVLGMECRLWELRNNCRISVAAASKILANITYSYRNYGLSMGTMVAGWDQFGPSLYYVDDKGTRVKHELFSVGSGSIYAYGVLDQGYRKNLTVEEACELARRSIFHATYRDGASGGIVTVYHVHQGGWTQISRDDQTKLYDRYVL
Nature of the assay: Trypanosoma cruzi proteasome chymotrypsin-like activity (TcProtChymo) assay. Note: in the data most compounds retested in dose-response had high values. It counts as functional. The note with it: 9.37 µM.

The species named for a further assay is Homo sapiens. Nature of the assay: To identify inhibition of the IFN signalling (Jak-Stat) pathway via expression of an eGFP reporter gene under the control of an IFN-stimulated response element (ISRE) containing MxA promoter. It counts as functional. To be noted: 30 µM. On the technique in general: A reporter such as luciferase makes a cellular process visible.

Assay [7] deals with T4, Tyrosyl-tRNA synthetase, putative (Trypanosoma cruzi (strain CL Brener)) (UniProt Q4DSP6).
T4 sequence (whole entry): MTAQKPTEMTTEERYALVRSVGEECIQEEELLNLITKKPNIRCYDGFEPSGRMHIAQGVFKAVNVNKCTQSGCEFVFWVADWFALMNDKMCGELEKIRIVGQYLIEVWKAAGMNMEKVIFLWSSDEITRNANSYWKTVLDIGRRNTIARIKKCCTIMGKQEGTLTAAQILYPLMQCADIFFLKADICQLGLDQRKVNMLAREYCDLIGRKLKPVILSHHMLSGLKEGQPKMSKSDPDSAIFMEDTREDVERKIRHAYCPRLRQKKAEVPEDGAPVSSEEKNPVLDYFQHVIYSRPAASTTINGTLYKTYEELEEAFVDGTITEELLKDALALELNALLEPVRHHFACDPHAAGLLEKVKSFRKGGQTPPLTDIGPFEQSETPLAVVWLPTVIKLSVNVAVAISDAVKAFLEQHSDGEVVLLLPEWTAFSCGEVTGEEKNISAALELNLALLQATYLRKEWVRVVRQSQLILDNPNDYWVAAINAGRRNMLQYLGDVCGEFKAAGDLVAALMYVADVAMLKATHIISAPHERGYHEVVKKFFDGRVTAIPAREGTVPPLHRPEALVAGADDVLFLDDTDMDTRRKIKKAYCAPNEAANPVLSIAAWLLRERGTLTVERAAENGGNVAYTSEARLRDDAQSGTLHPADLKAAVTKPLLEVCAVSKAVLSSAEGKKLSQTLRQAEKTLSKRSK
Nature of the assay: Trypanosoma cruzi tyrosyl tRNA synthetase (TcYRS) _High Tyrosine SOP. Note: in the data most compounds retested in dose-response had high values. It counts as functional. The note with it: 30 µM.

Assay [8] concerns the target T4, Tyrosyl-tRNA synthetase, putative (Trypanosoma cruzi (strain CL Brener)). Put plainly: Trypanosoma cruzi tyrosyl tRNA synthetase (TcYRS) SOP. It counts as functional. To be noted: 30 µM.
Assay [9] has as its target Chromo domain-containing protein 1 (Saccharomyces cerevisiae (strain ATCC 204508 / S288c) (Baker's yeast)) (UniProt P32657). Nature of the assay: ScCHD-1 Enzyme Inhibition Assay. Note: in the data most compounds retested in dose-response had high values. It counts as functional. To be noted: 30 µM.

Chain of Protein translocase subunit SecA (Escherichia coli (strain K12)) (P10408 whole entry): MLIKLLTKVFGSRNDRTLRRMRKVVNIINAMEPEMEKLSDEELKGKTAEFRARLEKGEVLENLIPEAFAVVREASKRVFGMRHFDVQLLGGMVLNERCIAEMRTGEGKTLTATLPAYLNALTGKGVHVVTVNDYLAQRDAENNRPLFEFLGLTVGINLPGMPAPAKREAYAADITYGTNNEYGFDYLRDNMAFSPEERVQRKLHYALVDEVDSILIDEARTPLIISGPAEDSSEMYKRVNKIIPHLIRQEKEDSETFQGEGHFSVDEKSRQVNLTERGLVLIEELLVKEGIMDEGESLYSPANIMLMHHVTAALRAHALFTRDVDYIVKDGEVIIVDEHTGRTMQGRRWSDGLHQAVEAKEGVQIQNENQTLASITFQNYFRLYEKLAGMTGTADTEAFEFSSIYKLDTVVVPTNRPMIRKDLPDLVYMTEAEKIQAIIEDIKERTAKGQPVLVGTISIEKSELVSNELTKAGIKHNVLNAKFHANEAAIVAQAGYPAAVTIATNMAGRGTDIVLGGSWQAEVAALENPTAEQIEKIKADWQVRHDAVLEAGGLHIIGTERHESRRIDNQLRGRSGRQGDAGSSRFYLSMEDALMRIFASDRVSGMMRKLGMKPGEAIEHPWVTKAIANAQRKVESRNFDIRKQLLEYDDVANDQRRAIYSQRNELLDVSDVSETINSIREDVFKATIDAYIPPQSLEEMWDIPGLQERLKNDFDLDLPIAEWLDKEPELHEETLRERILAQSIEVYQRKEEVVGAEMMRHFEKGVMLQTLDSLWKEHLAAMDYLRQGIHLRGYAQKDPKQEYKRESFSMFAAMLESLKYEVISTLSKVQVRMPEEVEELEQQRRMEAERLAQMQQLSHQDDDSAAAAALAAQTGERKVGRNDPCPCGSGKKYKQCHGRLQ
Chain of Chromo domain-containing protein 1 (Saccharomyces cerevisiae (strain ATCC 204508 / S288c) (Baker's yeast)) (P32657 whole entry, the tested form may be a part): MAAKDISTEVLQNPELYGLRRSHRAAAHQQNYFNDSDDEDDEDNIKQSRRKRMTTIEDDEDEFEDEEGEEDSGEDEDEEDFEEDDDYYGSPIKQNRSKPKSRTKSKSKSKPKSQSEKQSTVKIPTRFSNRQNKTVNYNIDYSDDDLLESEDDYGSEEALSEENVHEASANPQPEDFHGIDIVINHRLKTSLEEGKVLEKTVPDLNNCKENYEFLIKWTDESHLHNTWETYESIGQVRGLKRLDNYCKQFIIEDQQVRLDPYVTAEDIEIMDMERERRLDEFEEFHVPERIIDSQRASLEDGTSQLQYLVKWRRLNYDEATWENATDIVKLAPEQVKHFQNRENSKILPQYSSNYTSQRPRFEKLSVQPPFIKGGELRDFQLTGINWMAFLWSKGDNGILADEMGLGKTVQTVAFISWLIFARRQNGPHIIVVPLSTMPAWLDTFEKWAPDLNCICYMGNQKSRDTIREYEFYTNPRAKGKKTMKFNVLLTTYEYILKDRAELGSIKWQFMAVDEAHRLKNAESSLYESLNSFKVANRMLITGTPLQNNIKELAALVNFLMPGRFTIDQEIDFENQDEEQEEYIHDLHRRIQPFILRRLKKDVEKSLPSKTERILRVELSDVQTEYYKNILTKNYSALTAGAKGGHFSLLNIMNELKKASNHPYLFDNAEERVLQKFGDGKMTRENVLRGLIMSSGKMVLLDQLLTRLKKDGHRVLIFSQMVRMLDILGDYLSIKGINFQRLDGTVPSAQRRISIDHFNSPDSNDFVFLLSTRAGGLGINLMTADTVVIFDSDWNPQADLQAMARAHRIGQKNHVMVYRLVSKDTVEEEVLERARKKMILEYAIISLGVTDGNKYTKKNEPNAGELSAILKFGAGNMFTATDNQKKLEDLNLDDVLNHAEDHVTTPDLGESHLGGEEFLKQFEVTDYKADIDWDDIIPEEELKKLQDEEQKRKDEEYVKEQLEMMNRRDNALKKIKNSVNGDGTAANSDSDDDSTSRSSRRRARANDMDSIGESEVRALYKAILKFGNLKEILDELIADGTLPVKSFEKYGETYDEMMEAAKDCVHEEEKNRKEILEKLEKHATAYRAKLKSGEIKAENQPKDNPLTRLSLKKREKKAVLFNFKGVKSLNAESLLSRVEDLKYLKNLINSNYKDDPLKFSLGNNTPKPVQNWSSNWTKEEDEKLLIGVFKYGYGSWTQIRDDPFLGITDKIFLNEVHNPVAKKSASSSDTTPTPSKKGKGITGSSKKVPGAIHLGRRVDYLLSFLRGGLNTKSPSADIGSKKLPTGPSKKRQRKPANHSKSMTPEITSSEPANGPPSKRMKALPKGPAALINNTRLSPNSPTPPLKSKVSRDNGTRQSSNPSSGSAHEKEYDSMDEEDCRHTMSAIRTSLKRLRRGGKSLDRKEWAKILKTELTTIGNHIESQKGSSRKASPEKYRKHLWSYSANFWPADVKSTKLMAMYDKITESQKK
Chain of Sialic acid-binding Ig-like lectin 9 (Homo sapiens) (Q9Y336 whole entry): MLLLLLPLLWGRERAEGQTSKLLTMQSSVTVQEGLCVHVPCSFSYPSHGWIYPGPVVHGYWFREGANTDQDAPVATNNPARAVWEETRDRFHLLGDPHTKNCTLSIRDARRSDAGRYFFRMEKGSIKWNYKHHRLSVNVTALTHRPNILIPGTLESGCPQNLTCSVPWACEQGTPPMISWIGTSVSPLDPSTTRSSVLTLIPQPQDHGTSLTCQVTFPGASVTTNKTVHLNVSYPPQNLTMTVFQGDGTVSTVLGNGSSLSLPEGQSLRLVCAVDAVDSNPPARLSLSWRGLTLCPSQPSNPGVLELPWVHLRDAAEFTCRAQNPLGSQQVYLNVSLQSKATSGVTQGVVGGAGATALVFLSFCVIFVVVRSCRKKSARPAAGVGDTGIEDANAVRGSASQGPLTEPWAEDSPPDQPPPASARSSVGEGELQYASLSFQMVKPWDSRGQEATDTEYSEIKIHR

For `CC(C)NC(=O)Cn1cc(-c2ccccc2)cn1`, the Percent Effect is -1.92% in assay [1]; 6.33% in assay [2]; 6.33% in assay [3]; -0.321% in assay [4]; 2.15% with Trypanosoma cruzi; 3.23% in assay [5]. Also, the Percent Effect in assay [6] is 13.7%; in the assay listed under Homo sapiens it was -2.22%; in [7], 4.17%; in assay [8], 10.1%; in [9], 1.99%.
Take `COc1ccc(OC)c(CN2CCCCCC2c2cccs2)c1` (stereo not drawn): the Percent Effect in assay [1] is -4.16%; in assay [2], -7.79%; in assay [3], -2.05%; in [4], -14.1%; in the assay on Trypanosoma cruzi, 7.59%; in assay [5] it was 3.23%. Besides, the Percent Effect in assay [6] was 9.05%; in the assay filed under Homo sapiens, 8.15%; in assay [7], -5.29%; in assay [8] it was -32%; in [9], -9.84%.
`O=C(Nc1cccc(OCc2cccc(F)c2)c1)C1COCCO1` (stereo not drawn): the Percent Effect in [1] is -6.19%; in assay [2] it was -8%; in assay [3], 0.056%; in assay [4], 1.36%; in the assay on Trypanosoma cruzi it was -3.41%; in assay [5], -0.521%. The Percent Effect is 13.2% in [6]; 28% in the assay filed under Homo sapiens; -8.2% in [7]; -11.1% in assay [8]; -6.84% in [9].
For `O=C(Cn1nc2c(cc1=O)CSCC2)NC(Cc1ccccc1)C(=O)O` (stereo not drawn), the Percent Effect in [1] is -6.43%; in [2] it was 20%; in assay [3], -8.36%; in [4], 1.5%; with Trypanosoma cruzi it was 7.47%; in assay [5], 89.3%. The Percent Effect in assay [6] is 15%; in the assay filed under Homo sapiens, 7.8%; in assay [7] it was -2.12%; in assay [8], 15.4%; in assay [9] it was -19%.
Consider `CC(C)C(Sc1nnnn1C1CC1)C(=O)NCc1cccnc1` (stereo not drawn), for which the Percent Effect was -3.26% in assay [1]; 5.2% in [2]; 3.52% in assay [3]; -3.03% in [4]; -5.24% in the assay with Trypanosoma cruzi; 17.8% in assay [5]. Besides, the Percent Effect in [6] is 13.3%; in the assay filed under Homo sapiens, 27.7%; in [7], 6.8%; in assay [8], 19.5%; in assay [9], -3.93%.
As to `COc1ccc(C[C@H]2CN(c3nnc(C)s3)CC[C@@H]2OC)cc1`, the Percent Effect in assay [1] is -4.17%; in assay [2], 5.33%; in assay [3], -2.8%; in assay [4], -1.52%; in the assay with Trypanosoma cruzi, 2.7%; in assay [5], -49.6%. The Percent Effect in assay [6] was 5.81%; in the assay listed under Homo sapiens, 3.46%; in [7], -34.4%; in assay [8] it was 7.5%; in assay [9], 86.4%.
Consider `Cc1cnn(CCNCC(O)COc2ccc(C#N)cc2)c1` (stereo not drawn), for which the Percent Effect in assay [1] was -4.77%; in assay [2] it was 15.2%; in [3], -8.43%; in assay [4], 8.11%; in the assay with Trypanosoma cruzi, 1.42%; in [5], 2.28%. The Percent Effect in assay [6] was 8.44%; in the assay listed under Homo sapiens, -3.4%; in [7], 5.42%; in [8] it was 13.9%; in [9] it was -5.58%.
Regarding `Cc1nn(C)c(N2CCOCC2)c1CNCc1nccs1`, the Percent Effect in assay [1] was -3.96%; in assay [2] it was 7.89%; in assay [3], -1.27%; in [4], 5.34%; in the assay on Trypanosoma cruzi it was 9.4%; in assay [5], 4.21%. Moreover, the Percent Effect in assay [6] was 9.86%; in the assay listed under Homo sapiens, 3.23%; in assay [7], 3.43%; in [8], 17.1%; in [9], -6.95%.
